Among the test systems are DU-145 prostate; K-562 leukemia; MALME-3M melanoma; MDA-MB-231 breast; RXF 393 renal; SF-268 CNS; SF-295 CNS; UACC-257 melanoma; M14 melanoma; SF-539 CNS.
What all share (assay): NCI-60 one-dose screen, 48 h (100 = growth as untreated, 0 = no growth, -100 = all killed)
Common to all, as to settings: 10 µM unless noted

About 83,000 compounds went through this panel and 20% of them were active in at least one assay; those are over-represented in the sample as a whole.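 Step 1: grow cells in 96-well plates. Step 2: add test compound at a single concentration. Step 3: incubate 48 h. Step 4: record percent growth.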 A number with no mark means an inactive call. Activity calls are given as the source filed them. The calls were made as follows: active = growth percent below 10; inactive = the rest.

With `Nc1nc(=O)c2ccccc2s1`, the growth with DU-145 prostate was 124%; in the test with K-562 leukemia, 122%; in the test with MALME-3M melanoma, 110%; with MDA-MB-231 breast, 109%; with RXF 393 renal it was 118%; in the test on SF-268 CNS, 113%. Besides, the growth with SF-295 CNS was 105%; in the test with UACC-257 melanoma it was 118%; with M14 melanoma, 107%.
As for `O=C(Nc1cccc(-n2cc(-c3ccncc3)c(-c3ccc(Cl)c(O)c3)n2)c1)c1ccc(N2CCOCC2)c(C(F)(F)F)c1`, the growth in the test with DU-145 prostate was 52.7%; with K-562 leukemia, 7.96% (active); in the test with MALME-3M melanoma, 10.7%; with MDA-MB-231 breast, 23.4%; in the test with RXF 393 renal, -26% (active); in the test with SF-268 CNS, 55.5%. Also, the growth with SF-539 CNS was 41.6%; in the test on UACC-257 melanoma it was 38.9%; in the test with M14 melanoma, 22.7%.
`O=[N+]([O-])c1ccc(OCCCOc2ccccc2)cc1`: the growth is 108% in the test on DU-145 prostate; 99% in the test on K-562 leukemia; 110% with MALME-3M melanoma; 104% in the test with MDA-MB-231 breast; 116% in the test on RXF 393 renal; 106% in the test on SF-268 CNS. Further, the growth in the test with SF-539 CNS was 110%; in the test with UACC-257 melanoma it was 100%; with M14 melanoma, 114%.
`CN(C)CCCN(c1nc(C(Cl)(Cl)Cl)ns1)c1nc(C(Cl)(Cl)Cl)ns1`: the growth with DU-145 prostate was 75%; in the test on K-562 leukemia, 0.874% (active); in the test on MALME-3M melanoma, 44.8%; in the test on MDA-MB-231 breast, 39.4%; in the test with RXF 393 renal, 36.8%; with SF-268 CNS it was 34.3%. For the same compound, the growth with SF-539 CNS was 73.2%; in the test with UACC-257 melanoma, 19.8%; with M14 melanoma, -19% (active).
For the compound `COc1cc(C2CC(c3ccc4c(c3)OCO4)=NN2C(C)=O)cc(OC)c1OC` (stereo unspecified), the growth in the test with DU-145 prostate was 13.7%; in the test on K-562 leukemia it was 18.2%; in the test on MALME-3M melanoma, 23.3%; in the test with MDA-MB-231 breast, 61.3%; with RXF 393 renal, 7.22% (active); in the test with SF-268 CNS, 52.7%. In addition, the growth in the test with SF-295 CNS was -7.31% (active); with UACC-257 melanoma, 66.5%; in the test with M14 melanoma it was 29.3%.
As to `COc1cc(Nc2nc(N[C@H]3CCCC[C@@H]3N)nc3cc[nH]c(=O)c23)cc(OC)c1`, the growth in the test with DU-145 prostate was 41.7%; in the test on K-562 leukemia, 24.6%; with MALME-3M melanoma, 91.6%; in the test on MDA-MB-231 breast, 38.4%; in the test on RXF 393 renal, 10.9%; with SF-268 CNS, 48.1%. Moreover, the growth is -3.04% (active) in the test with SF-539 CNS, 7.33% (active) in the test on UACC-257 melanoma and 40.2% in the test on M14 melanoma.
On to `COc1ccc(C2C=C(c3ccc(OC)c(OC)c3)N=C3SC=C(C)N32)c(Br)c1` (stereo unspecified), for which the growth was 109% in the test with DU-145 prostate; 96.5% with K-562 leukemia; 99% in the test on MALME-3M melanoma; 112% with MDA-MB-231 breast; 106% in the test on RXF 393 renal; 105% in the test with SF-268 CNS. In addition, the growth in the test on SF-539 CNS is 93.6%; with UACC-257 melanoma it was 117%; with M14 melanoma, 101%.
As for `COc1ccc(C2C=C(c3ccc(Cl)cc3)N=C3SC=C(C)N32)c(Br)c1` (stereo unspecified), the growth was -31.5% (active) in the test on DU-145 prostate; 5.84% (active) in the test with K-562 leukemia; 43.6% with MALME-3M melanoma; 58.2% in the test with MDA-MB-231 breast; -7.69% (active) in the test with RXF 393 renal; 43.4% in the test with SF-268 CNS. The figures for the growth in the test on SF-539 CNS, with UACC-257 melanoma and in the test on M14 melanoma were 37.3%, 39.4% and 28.3%, respectively.
As for `COC(=O)c1cc(=O)nc(N/N=C/c2ccco2)s1`, the growth with DU-145 prostate was 112%; in the test on K-562 leukemia, 101%; in the test with MALME-3M melanoma it was 108%; with MDA-MB-231 breast, 117%; with RXF 393 renal it was 102%; in the test on SF-268 CNS it was 106%. Besides, the results for the growth in the test with SF-539 CNS, in the test with UACC-257 melanoma and in the test on M14 melanoma were 108%, 117% and 121%, respectively.
As to `Cc1cc(C(C)(C)C)ccc1S`, the growth in the test on DU-145 prostate was 116%; with K-562 leukemia, 99.8%; in the test with MALME-3M melanoma it was 113%; with MDA-MB-231 breast, 115%; with RXF 393 renal, 103%; in the test with SF-268 CNS, 102%. Further, the growth with SF-295 CNS was 102%; in the test on UACC-257 melanoma, 108%; in the test with M14 melanoma, 112%.
Turning to `O=S(=O)(NCCNc1nccc(-c2c(-c3ccc(O)cc3)nc3sccn23)n1)c1cccc2ccccc12`, the growth with DU-145 prostate was 115%; with K-562 leukemia, 91.4%; in the test on MALME-3M melanoma it was 100%; in the test with MDA-MB-231 breast, 110%; in the test on RXF 393 renal it was 104%; in the test on SF-268 CNS it was 99%. Moreover, the figures for the growth with SF-539 CNS, in the test on UACC-257 melanoma and in the test with M14 melanoma were 100%, 94.4% and 105%, respectively.
As for `COc1cc(/C=C/C(=O)c2cccc(-n3cc(-c4cc(OC)c(OC)c(OC)c4)[nH]c3=O)c2)cc(OC)c1OC`, the growth with DU-145 prostate was 12.5%; in the test with K-562 leukemia, 0.136% (active); with MALME-3M melanoma, 28.9%; in the test on MDA-MB-231 breast it was 35.4%; in the test on RXF 393 renal, -79.5% (active); in the test on SF-268 CNS it was 20.9%. Moreover, the growth in the test with SF-539 CNS was -86.1% (active); in the test with UACC-257 melanoma it was 37.2%; in the test with M14 melanoma it was -0.87% (active).
In the case of `CCC(=O)OC1=CN2C(=NC(c3ccc(N)cc3)=CC2c2cc(OC)c(OC)c(OC)c2)S1` (stereo unspecified), the growth in the test on DU-145 prostate is -16.6% (active); with K-562 leukemia, 6.1% (active); in the test with MALME-3M melanoma, 63.7%; in the test on MDA-MB-231 breast, 67.1%; in the test on RXF 393 renal, 35.1%; in the test on SF-268 CNS, 60.8%. The growth with SF-539 CNS was 43.8%; in the test on UACC-257 melanoma, 37.1%; in the test with M14 melanoma, 52.5%.
`O=S(=O)(NCCNc1nccc(-c2c(-c3ccc(F)cc3)nc3sccn23)n1)c1ccc(F)cc1`: the growth is 75.9% in the test with DU-145 prostate; 56.7% in the test on K-562 leukemia; 76.8% with MALME-3M melanoma; 78.4% with MDA-MB-231 breast; 70% in the test with RXF 393 renal; 79.2% in the test with SF-268 CNS. Moreover, the figures for the growth in the test on SF-539 CNS, in the test with UACC-257 melanoma and in the test on M14 melanoma were 102%, 102% and 73.7%, respectively.

For the origin of these results see PubChem BioAssay (NCI).
